Active and inactive are the calls of the source. The calls were made as follows: active = hit-call score of the fitted dose curve at least 0.9, where 1 is the maximum; inactive = score below 0.9.

The values below come from PubChem BioAssay (EPA / NIEHS).

The experiment is described as follows: CCTE_Simmons_MITO_max_resp_rate: CCTE's HepG2 Seahorse XF Respirometric Screening Assay at Maximal Respiratory State [uncoupled], Simmons Lab (AID 2284002). Particulars: actives raise or lower the signal. The method, then: CCTE_Simmons_MITO is cell-based, respirometric assay using HepG2 cells and a Seahorse XF Analyzer to measure oxygen consumption rates over four temporal phases spanning a total of 72 minutes: pre-injection (pre-treatment), basal (following test compound injection), maximal (following FCCP uncoupler injection), and inhibited (following rotenone/antimycin A injection)CCTE_Simmons_MITO_max_resp_rate is one of 4 assay components calculated from the CCTE_Simmons_MITO assay. It is designed to make measurements of maximal respiration using a form of respirometric reporter, as detected with […] signals by Seahorse XF96 technology. Data from the assay component CCTE_Simmons_MITO_max_resp_rate was analyzed at the endpoint, CCTE_Simmons_MITO_max_resp_rate_OCR, with bidirectional fitting relative to DMSO as the negative control and baseline of activity. Using a type of respirometric reporter, measures of maximal respiration for gain or loss-of-signal activity can be used to understand cellular oxygen consumption as it relates to cellular respiration. To generalize the intended target to other relatable targets, this assay endpoint is annotated to the mitochondria intended target family, where the subfamily is respiration.
Test chemicals were administered as a titrated series of 7 concentrations from 125 nM up to 100 uM [final] prior to kinetic endpoint detection at 6 minute intervals [3 min mix followed by 3 minutes measure] for 72 minutes. Three biological replicates of technical singles were run for every chemical concentration tested. Dimethylsulfoxide [DMSO] was used as the vehicle control. The electron transport chain inhibitor fenpyroximate was used as the positive control for decreased basal respiration and was administered as a titrated series of 6 concentrations from 250 nM up to 2.75 uM [final] with technical triplicates for the top concentration only. The uncoupler 2,4-dintirophenol was used as the positive control for increased basal respiration and was administered as a titrated series of 6 concentrations from 938 nM up to 40 uM [final] with technical triplicates for the top concentration only. A Seahorse XF Analzyer is required to measure the response.
One may read the AC50 as the concentration giving half of the maximal activity seen. As for `CC(C)(C)c1csc(-c2cc3cc(OCc4ccccc4CC(=O)O)ccc3o2)n1`, the concentration at half-maximal activity (AC50) was 4.72 µM (active). For the compound `O=C(O)Cc1cc(I)c(Oc2ccc(O)c(I)c2)c(I)c1`, the AC50 is 50 µM (active). With `C[C@]12CC[C@@H]3c4ccc(O)cc4CC[C@H]3[C@@H]1CC[C@H]2O`, the outcome was inactive.

With `CC/C(=C(/CC)c1ccc(O)cc1)c1ccc(O)cc1`, the AC50 was 11.3 µM (active).

Consider `O=C1CCC(C2CCCCC2)CC1`, for which the result was inactive. For `Cc1c2ccccc2c(C)c2c1ccc1ccccc12`, the half-maximal activity concentration (AC50) was 26.1 µM (active). Still for that read-out and setting: under `O=C1c2ccccc2C(=O)N1CCc1noc(-c2ccc(CN3CCCCCC3)s2)n1` stands 39.8 µM (active). Regarding `OC12N=C(c3ccccc3)SC1Cc1cc(Cl)ccc12` (stereo not given), the outcome was inactive.

Take `CC(C)(O)c1ccc(CNC(=O)c2cccnc2Oc2ccc3nonc3c2)cc1`: the compound was called inactive.

For the compound `NC(=O)c1nc(-c2cccc(-c3cc(F)ccc3OCC(F)(F)C(F)(F)F)c2)n[nH]1`, the AC50 is 6.36 µM (active). On to `CCN(Cc1cccnc1)C(=O)c1cccc(Cl)c1[C@]1(C)C(=O)N(Cc2ccc(OC)cc2OC)c2ccc(Cl)cc21`, for which the concentration at half-maximal activity (AC50) was 2.17 µM (active). For the compound `CN1C(=O)N(c2ccccc2Br)Cc2cnc(Nc3ccc4c(c3)OCC(CO)O4)nc21` (stereo not given), the concentration at half-maximal activity (AC50) was 50 µM (active). For the compound `CCCCOC(=O)c1ccc(O)cc1`, the half-maximal activity concentration (AC50) was 50 µM (active). The same measure, in the same setting: next, `CN(C)c1ccc(C(=C2C=CC(=[N+](C)C)C=C2)c2ccc(N(C)C)cc2)cc1`: 41.6 µM (active).

For the compound `NCc1cccc(C2CCN(C(=O)c3ccc(C#Cc4ccccc4F)o3)CC2)c1`, the concentration at half-maximal activity (AC50) is 61.4 µM (active).

For the compound `CC(=O)N1CCN(c2ccc(OC[C@H]3CO[C@](Cn4ccnc4)(c4ccc(Cl)cc4Cl)O3)cc2)CC1`, the AC50 is 12.7 µM (active). In the case of `CCCCCCCCCCCO`, the call was inactive.

Regarding `Cc1cc(F)ccc1-c1cc(N2CC[C@@H](O)[C@H]2CO)ncc1N(C)C(=O)C(C)(C)c1cc(C(F)(F)F)cc(C(F)(F)F)c1`, the half-maximal activity concentration (AC50) is 36.7 µM (active). Take `CN(C)C(=O)C1(N2CCCCC2)CCN(CC[C@@]2(c3ccc(Cl)c(Cl)c3)CN(C(=O)c3ccccc3)CCO2)CC1`: the call was inactive. In the case of `Cc1cc2c(cc1C(F)(F)F)N(C(=O)Nc1ccc(Oc3cccnc3C)nc1)CC2`, the AC50 is 10.9 µM (active). As to `CCCCCCCCCC(=O)O`, the compound was classed as inactive.

Turning to `CCCCCCCCOC(=O)c1cc(O)c(O)c(O)c1`, the half-maximal activity concentration (AC50) was 11.5 µM (active). Still for that read-out and setting: next, `CC(C)(c1cc(Br)c(O)c(Br)c1)c1cc(Br)c(O)c(Br)c1`: 6.61 µM (active). Turning to `CCCCCCCCCCCC[N+](C)(C)C`, the AC50 is 37.8 µM (active). Same read-out and setting: under `CC1(C)NC(=O)N(c2ccc([N+](=O)[O-])c(C(F)(F)F)c2)C1=O` stands 33.8 µM (active).
